# According to PubChem BioAssay (NCATS):
# Results filed as inconclusive are left out. Entries that show only a call come without a potency. Values without a mark were called inactive. The source made the active and inactive calls. Calls follow the shape of the dose curve; as a rule, active = well fitted inhibition curve with a large enough effect; inconclusive = small, poorly fitted or top-dose-only effect; inactive = flat fitted curve, though single readings scatter.
# Experiments:
# [1] = biological target: Glutathione peroxidase 1 (Homo sapiens) (UniProt P07203); test: Primary qHTS Assay for Inhibitors of Recombinant Selenoprotein Glutathione Peroxidase 1 (GPX1) (AID 1845191); also: potency is read from the fitted curve at half-maximal effect
# In short: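 GR-coupled assay: compounds preincubated 30 min at room temperature with GPX1, then reaction started with CHP; final 10 nM GPX1, 1 mM GSH, 0.5 mM CHP, 0.5 mM NADPH, 100 nM GR, 0.01% BSA, pH 7.5 Tris buffer. NADPH fluorescence (340/450 nm) read at 0 and 15 min.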
# [2] = biological target: Phospholipid hydroperoxide glutathione peroxidase GPX4 (Homo sapiens) (UniProt P36969); test: Primary qHTS Assay for Inhibitors of Recombinant Selenoprotein Glutathione Peroxidase 4 (GPX4) (AID 1845192)
# In short: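 GR-coupled assay: recombinant GPX4 preincubated 30 min with compound at room temperature; final 200 nM GPX4, 1 mM GSH, 0.5 mM cumene hydroperoxide, 0.5 mM NADPH, 100 nM GR, 0.01% BSA, pH 7.5 Tris. NADPH fluorescence (340/450 nm) read at 0 and 15 min.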
# Also: nearly all actives have a fitted effect of over 65% in size.
# Chain of Glutathione peroxidase 1 (Homo sapiens) (P07203 whole entry, looked up): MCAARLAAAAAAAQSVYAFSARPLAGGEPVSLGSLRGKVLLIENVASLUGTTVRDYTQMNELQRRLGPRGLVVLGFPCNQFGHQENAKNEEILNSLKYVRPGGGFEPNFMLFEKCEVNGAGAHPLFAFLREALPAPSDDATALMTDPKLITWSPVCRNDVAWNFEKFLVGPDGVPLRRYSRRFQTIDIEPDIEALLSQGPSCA
# Chain of Phospholipid hydroperoxide glutathione peroxidase GPX4 (Homo sapiens) (P36969 whole entry, looked up): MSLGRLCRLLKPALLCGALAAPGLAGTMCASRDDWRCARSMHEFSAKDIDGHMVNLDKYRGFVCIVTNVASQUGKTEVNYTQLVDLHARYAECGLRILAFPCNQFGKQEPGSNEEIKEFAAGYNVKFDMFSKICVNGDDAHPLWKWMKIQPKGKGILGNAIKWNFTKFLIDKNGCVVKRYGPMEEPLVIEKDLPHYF
SMILES,Potency [1],Potency [2]
CCOC(=O)O[C@]1(C(=O)OCCl)CC[C@H]2[C@@H]3CCC4=CC(=O)C=C[C@]4(C)[C@H]3[C@@H](O)C[C@@]21C,inactive,inactive
CCCC(=O)O[C@]1(C(=O)CCl)[C@@H](C)C[C@H]2[C@@H]3CCC4=CC(=O)C=C[C@]4(C)[C@@]3(F)C(=O)C[C@@]21C,inactive,inactive
C[C@H]1C[C@@H]2[C@H]([C@@H](O)C[C@@]3(C)[C@H]2CC[C@]3(O)C(=O)CO)[C@@]2(C)C=CC(=O)C=C12,inactive,inactive
O=C(CS(=O)Cc1ccco1)NC/C=C\COc1cc(CN2CCCCC2)ccn1 (configuration not stated),18 µM (active),inactive
O=C(c1ccccc1)c1ccccc1,inactive,inactive
CC(C)C[C@@H]1[C@H](c2ccccc2)OC(=O)N1CCCN1CCCCCC1,inactive,inactive
CNC(=O)c1c(I)c(NC(C)=O)c(I)c(C(=O)O)c1I,inactive,inactive
O=[N+]([O-])c1ccc(O)c2ncccc12,inactive,inactive
CCCCCC(=O)O[C@]1(C(C)=O)CC[C@H]2[C@@H]3CCC4=CC(=O)CC[C@]4(C)[C@H]3CC[C@@]21C,inactive,inactive
CN1CCC(=C2c3ccccc3CCc3cccnc32)CC1,inactive,inactive
CCN1CCN(C(=O)N[C@@H](C(=O)N[C@@H]2C(=O)N3[C@@H]2SC(C)(C)[C@H]3C(=O)O)c2ccccc2)C(=O)C1=O,inactive,inactive
CN1CCCN(C(c2ccccc2)c2ccc(Cl)cc2)CC1 (configuration not stated),inactive,inactive
O=C(COCCOCCOCC(=O)Nc1c(I)cc(I)c(C(=O)O)c1I)Nc1c(I)cc(I)c(C(=O)O)c1I,inactive,inactive
OC(CCCN1CCCCC1)(c1ccccc1)c1ccccc1,inactive,inactive
CC(C)(C)C(O)/C=C/c1ccc2c(c1)OCO2 (configuration not stated),inactive,inactive
Cc1ccc(C(=O)Oc2ccc(C(O)CNC(C)(C)C)cc2OC(=O)c2ccc(C)cc2)cc1 (configuration not stated),inactive,inactive

SMILES,Potency [1],Potency [2]
O=C(CO)[C@@H](O)[C@H](O)[C@@H](O)CO,inactive,inactive
C/C(=C(/OCCOc1ccc(Cl)cc1)c1ccc(Cl)cc1Cl)n1ccnc1,inactive,inactive
CC(C)(C)CC(=O)OCC(=O)[C@@]1(O)CC[C@H]2[C@@H]3CCC4=CC(=O)C=C[C@]4(C)[C@H]3[C@@H](O)C[C@@]21C,inactive,inactive
CCC1=C[C@@H]2CN(C1)Cc1c([nH]c3ccccc13)[C@@](C(=O)OC)(c1cc3c(cc1OC)N(C)[C@H]1[C@@](O)(C(=O)OC)[C@H](OC(C)=O)[C@]4(CC)C=CCN5CC[C@]31[C@@H]54)C2,inactive,inactive
NS(=O)(=O)c1cc2c(cc1Cl)CN(C1CCCCC1)C2=O,inactive,inactive
CCCCCC[C@@H](CCC)C(=O)O,inactive,inactive
O=C(CCCCC(=O)Nc1c(I)cc(I)c(C(=O)O)c1I)Nc1c(I)cc(I)c(C(=O)O)c1I,inactive,inactive
Cc1nc(C2CCCCC2)c(-c2ccc(S(N)(=O)=O)c(F)c2)o1,inactive,inactive
NC(=O)NC1N=C([O][Al])NC1=O (configuration not stated),inactive,inactive
COC(=O)c1cc(Cl)ccc1NS(=O)(=O)C(F)(F)F,inactive,inactive
NS(=O)(=O)c1cc(C(=O)NN2C[C@H]3[C@H]4CCC(C4)[C@H]3C2)ccc1Cl,inactive,inactive
CCOC(=O)OCC/C(SC(=O)OCC)=C(\C)N(C=O)Cc1cnc(C)nc1N,inactive,inactive
CC(=O)[C@@]1(O)CC[C@H]2[C@@H]3C[C@H](C)C4=CC(=O)CC[C@]4(C)[C@H]3CC[C@@]21C,inactive,inactive
C[N+](C)(CCOc1ccccc1)Cc1cccs1,inactive,inactive
CC1(C)S[C@@H]2[C@H](NC(=O)C(c3ccccc3)S(=O)(=O)O)C(=O)N2[C@H]1C(=O)O (some centres not stated),inactive,inactive
